From PubChem BioAssay
RORg inh: qHTS for inhibitors of ROR gamma transcriptional activity; Nuclear receptor ROR-gamma (Mus musculus), P51450; Drosophila S2 Gal4-RORgamma UAS-luciferase reporter, 20 h; Potency, µM (titrated, usually from 53.6 µM), for the others: top-dose activity change, negative = inhibition, actives largely listed as inhibitors; 310,000 tested, 5.4% active; also: % is scaled to controls: 0 for no effect and ±100 for the full control effect; nearly all actives have a fitted effect of over 60% in size
Target sequence (P51450 whole entry, looked up, the tested form may be a part): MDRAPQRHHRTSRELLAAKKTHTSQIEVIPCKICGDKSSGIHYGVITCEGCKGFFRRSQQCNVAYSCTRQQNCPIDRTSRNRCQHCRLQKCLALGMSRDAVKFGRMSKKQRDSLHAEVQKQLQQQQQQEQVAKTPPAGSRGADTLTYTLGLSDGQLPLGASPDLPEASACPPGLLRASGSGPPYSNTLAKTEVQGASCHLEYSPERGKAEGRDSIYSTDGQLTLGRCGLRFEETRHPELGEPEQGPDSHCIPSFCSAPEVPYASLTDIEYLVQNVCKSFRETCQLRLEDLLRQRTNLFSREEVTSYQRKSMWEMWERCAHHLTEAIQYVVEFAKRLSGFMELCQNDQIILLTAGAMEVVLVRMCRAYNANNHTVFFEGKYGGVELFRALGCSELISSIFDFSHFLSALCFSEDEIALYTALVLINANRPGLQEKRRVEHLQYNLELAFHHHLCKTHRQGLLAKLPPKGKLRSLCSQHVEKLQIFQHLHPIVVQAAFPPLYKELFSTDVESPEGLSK
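Using a luciferase readout, inhibitors were identified by reduced reporter activity in Drosophila cells coexpressing a copper-inducible Gal4–ROR gamma fusion and UAS-driven Photinus luciferase, incubated 20 hr after 700 uM copper sulfate.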
uPA generation: qHTS for Inhibitors of Cell Surface uPA Generation. 330,000 tested, 0.31% active. cell surface uPA generation assay, qHTS. Potency, µM (titrated, usually from 38.3 µM), for inactives: at the top dose activity change, negative = inhibition, hits mostly inhibitors; active = well fitted inhibition curve with a large enough effect; inconclusive = small, poorly fitted or top-dose-only effect; inactive = no such curve, though single readings can be large or run the other way; tested in mouse RAW 264.7 cells; also: % is scaled to controls: 0 for no effect and ±100 for the full control effect; nearly all actives have a fitted effect of over 55% in size
BCR signal inh: qHTS Assay to Find Inhibitors of Chronic Active B-Cell Receptor Signaling; 340,000 tested, 0.05% active; AID 493014, 2011; ABC-DLBCL IkBa-CBG/CBR reporter, luminescence ratio, 4 h; Potency, µM (titrated, usually from 46.1 µM), inactives show at the top dose activity change, negative = inhibition, hits mostly inhibitors; active = well fitted inhibition curve with a large enough effect in the signal ratio, with a control signal flat, not every such curve was filed as active; inconclusive = small, poorly fitted or top-dose-only effect, or effect the other way, or a change in a side signal; the % refers to the signal ratio;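 also: plate controls were basal doxycycline-induced cells for no effect and cells given 10 µM MG132 for full effect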
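Concentration-response series (up to 46 uM) were applied to TMD8 dual-reporter cells for 4 h at 37C with doxycycline. Green/red ratio, after filter-overlap correction, defined %Activity; red signal alone was normalised to basal cells and zero luminescence.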
a7 integrin act: qHTS for Activators of Integrin-Mediated Alleviation for Muscular Dystrophy; alpha7betagal myoblasts, beta-gal FDG fluorescence, 48 h; AID 624291, 2012; Potency, µM (series often up to 38.3 µM), without a hit: at the top dose activation, usual class: activators; 350,000 tested, 0.064% active;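 also: 100% = response of the positive control SU9516; nearly all actives have a fitted effect of over 60% in size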
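Alpha7betagal+/- myoblasts (passage 13) were plated 16-24 hr, then exposed to compounds (1:260 dilution of DMSO stock) for 48 hours at 37C. After MPER lysis, β-galactosidase reporter activity was read as FDG fluorescence (ex 480/em 540) after 30 minutes.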
Mito fusion yeast: qHTS Assay for Small Molecule Inhibitors of Mitochondrial Division or Activators of Mitochondrial Fusion; Potency, µM (highest dose often 46.1 µM), for the others: at the top dose growth rescue (activation), usual class: activators; S. cerevisiae fusion-defective mutant growth rescue, CellTiterGlo 48 h; 320,000 tested, 0.23% active; AID 485298, 2010; also: % of control where 0% means no effect; nearly all actives have a fitted effect of over 45% in size
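Temperature-sensitive fusion-defective S. cerevisiae (e.g. fzo1-1, mgm1-5) were grown with compound in YPEG medium (3% ethanol, 3% glycerol) for 48 hours at 37C. Growth rescue was measured as viability by CellTiterGlo luminescence after 10 minutes at ambient.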
Gal4-VP16 FLuc: VP16 counterscreen qHTS for inhibitors of ROR gamma transcriptional activity | Drosophila S2 Gal4-VP16 UAS-luciferase, luminescence, 20 h | 310,000 tested, 3.5% active | AID 2546, 2010 | Potency, µM (titrated, usually from 53.6 µM), without a hit: at the top dose activity, negative = inhibition, most hits filed as inhibitors;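 also: Gal4-VP16 expression switched on by copper sulfate through the metallothionein promoter; % is scaled to controls: 0 for no effect and ±100 for the full control effect; nearly all actives have a fitted effect of over 50% in size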
Numbers without * were called inactive; ? = inconclusive; . = not tested or not shown; [ ] = dose if it differs, or a comment. This is a sample that favours compounds with a hit; in the whole collection about 5.5% have one here. Unless noted, calls follow the shape of the dose curve; as a rule, active = well fitted curve in the direction sought with a large enough effect; inconclusive = small, poorly fitted or top-dose-only effect, or another doubt; inactive = no such curve, though single readings can be large; an effect the other way counts as inactive or inconclusive. Potency is read from the fitted curve at half-maximal effect.

SMILES	RORg inh	uPA generation	BCR signal inh	a7 integrin act	Mito fusion yeast	Gal4-VP16 FLuc
CCC(=O)NC(=S)Nc1c(C)cc(Br)cc1C	3.16µM*	-1.9%	2.3%	22.2%	-0.3%	7.08µM*
O=C(c1ccc(Br)cc1)N(c1ccccn1)C1CCCCC1	16.8%	0.1%	-0.7%	0.8%	10.4%	2.1%
Cc1ccc(S(=O)(=O)NC(=O)NCCc2ccccc2)cc1	1.4%	0.9%	?	-15.6%	1.7%	-23.0%
CCOc1cc(/C=N/Nc2nc(N3CCCCC3)nc(N3CCCCC3)n2)ccc1OC(=O)c1ccco1	?	12.6µM*	-0.6%	-39.0%	-1.0%	6.0%
CCOc1ccc(CCNC(=O)COC(=O)c2ccc(C)c([N+](=O)[O-])c2)cc1OCC	2.3%	?	-0.8%	5.8%	2.5%	-6.1%
CC(C)(C)C(=O)/C(=C/c1ccncc1)n1cncn1	1µM*	?	?	-15.3%	-21.4%	2.82µM*
COc1ccc(-n2c(=S)[nH]c3cc(C(=O)Nc4ccccc4OC)ccc3c2=O)cc1	1.58µM*	.	9.7%	.	0.2%	?
CCc1ccc(NC(=O)CSc2nc3ccsc3c(=O)n2C(C)CC)cc1 (stereo not given)	.	.	-3.8%	.	.	.
c1ccc2c(c1)OCCOCCOCCOCCO2	-2.5%	.	.	.	.	-7.2%
CCCCCCCCC(=O)N/N=C(\C)c1ccco1	?	4.9%	0.7%	6.8%	0.0%	4.6%
O=C(N/N=C/c1cccc(O)c1)c1ccc2c(c1)OCCO2	3.16µM*	?	?	-7.4%	16.9%	6.31µM*
CN(Cc1cc([N+](=O)[O-])c2cccnc2c1O)C1CCCCC1	3.98µM*	.	-3.5%	.	-1.2%	?
COc1ccc(NC(=S)NCc2ccccc2)c(OC)c1	15.8µM*	3.2%	-2.1%	-11.6%	-12.3%	?
COc1cc(/C=N/NC(N)=S)cc(Br)c1OCc1ccccc1F	1µM*	-9.1%	?	-6.7%	2.2%	4.47µM*
O=C(N/N=C/c1cc([N+](=O)[O-])ccc1O)C1CC1	1.78µM*	?	-4.1%	-22.7%	5.7%	7.94µM*
Cc1cc(-n2c(C)nc3ccccc3c2=O)ccc1NC(=O)c1cccc([N+](=O)[O-])c1	.	.	-1.7%	.	.	.
COc1cc2c(cc1OC)Cc1cc(OC)c(OC)cc1Cc1cc(OC)c(OC)cc1C2	-29.6%	.	.	.	.	-0.3%
O=C(Nc1ccccc1)C1CCCCC1	17.1%	2.3%	-21.8%	-10.0%[7.66 µM]	1.2%	-1.0%
O=c1c2ccccc2[nH]c(=S)n1CCN1CCN(Cc2ccccc2)CC1	35.5µM*	.	-1.5%	0.6%	-5.3%	?
CCCC(=O)C1=C(O)C(c2cccc(Oc3ccccc3)c2)CCC1=O (stereo not given)	12.6µM*	-13.8%	-1.8%	8.1%	-13.8%	?
N#CCCn1c(=O)c(CCc2ccccc2)nc2cnc(Oc3cccc(Cl)c3)nc21	-0.2%	.	.	.	.	-0.8%
Cc1cc(C)c(COc2ccc(/C=N/n3c(C)n[nH]c3=S)cc2)c(C)c1	2.82µM*	-1.2%	?	14.2%	2.9%	7.08µM*
CC(NC(=O)C12CC3CC(CC(C3)C1)C2)C(=O)NN=Cc1ccc([N+](=O)[O-])o1 (stereo not given)	.	-11.0%	2.3%	-58.0%	.	.
Fc1ccc(CCNC(=S)Nc2ccc(F)cc2)cc1	1µM*	-0.2%	?	-40.9%	-3.2%	0.891µM*
